# Test results as given in article PMC5540273 (PLoS ONE, 2017).
# Tests used:
# Settings in all cases: concentration: 1 μM, replicates: in singlicate; n = 1
# TNNI3K = test system: TNNI3K
# TRKA = test system: T1, TRKA
# T1 construct: gene NTRK1
# TRKB = test system: TRKB
# TRKC = test system: T2, TRKC
# T2 construct: gene NTRK3
# TRPM6 = test system: TRPM6
# TSSK1B = test system: TSSK1B
# TSSK3 = test system: TSSK3
# TTK = test system: TTK
# TXK = test system: TXK
# [1] = test system: TYK2(JH1domain-catalytic)
# 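Note: KINOMEscan kinase panel screen.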
Compound,%Inh (TNNI3K) [%],%Inh (TRKA) [%],%Inh (TRKB) [%],%Inh (TRKC) [%],%Inh (TRPM6) [%],%Inh (TSSK1B) [%],%Inh (TSSK3) [%],%Inh (TTK) [%],%Inh (TXK) [%],%Inh [1] [%]
Cc1ccc(C(=O)N2CC[C@@H](O)C2)cc1-n1c(C)cc(OCc2ccc(F)cc2F)c(Br)c1=O,0,0,0,0,0,0,0,3,0,0
Cc1ccc(S(=O)(=O)Nc2ccc(Nc3nccc(Nc4cccc5[nH]ncc45)n3)cc2)cc1 [GSK581271],7,0,33,24,11,4,11,0,77,42
CCS(=O)(=O)c1ccc(OC)c(Nc2nccc(-c3c(-c4cccc(NC(=O)c5c(F)cccc5F)c4)nn4ncccc34)n2)c1 [GSK326180],15,0,5,0,55,23,12,0,15,0
Cc1ccc(C(=O)Nc2ccc(Nc3ccnc4cc(-c5nccs5)ccc34)cc2O)cc1.Cl [GW494702],6,60,20,25,29,13,6,0,52,42
CCn1c(-c2nonc2N)nc2c(C#CC(C)(C)O)ncc(OCCCCN)c21.O=C(O)C(F)(F)F.O=C(O)C(F)(F)F [GSK507274],9,0,19,1,0,80,99.5,21,49,33
O=C(Nc1cccc(-c2nn3ccccc3c2-c2ccnc(Nc3cccc(F)c3)n2)c1)c1c(F)ccc(F)c1Cl [GSK357952],0,11,0,0,32,0,6,28,67,11
CN(C)Cc1ccc(-c2ccc3c(Nc4ccc(Oc5ccccn5)cc4)ccnc3c2)o1 [GW567148],0,100,31,35,52,0,6,0,0,30
O=C(NC1CCN(c2ccnc(Nc3ccc(F)cc3)n2)C1)c1cc2ccccc2s1 (stereo not shown) [GSK1379716],4,10,0,8,22,5,19,17,8,2
Cl.Cl.NCC(NCc1ccc(-c2ccnc3[nH]ccc23)s1)c1ccccc1 (stereo not shown) [GSK1321565],0,98.5,72,70,0,38,16,0,25,80
Cl.NC(=O)c1cccc(Nc2nccc(Nc3ccc(Oc4c(Cl)cccc4Cl)c(Cl)c3)n2)c1 [GW659009],0,20,7,11,36,8,88,10,0,21
COc1cccc(C2=C(Nc3ccc(Cl)c(C(=O)O)c3)C(=O)NC2=O)c1 [SB-390769],13,0,48,34,0,30,16,0,3,100
COC(=O)Nc1nc2cc(Oc3ccc(NC(=O)Nc4cc(C(F)(F)F)ccc4F)cn3)ccc2[nH]1.Cl.Cl [GW681170],92.9,100,97.4,97,29,0,16,43,0,14
COc1cc(Nc2nccc(-c3c(-c4cccc(NC(=O)c5c(F)cccc5F)c4)nn4ncccc34)n2)cc(OC)c1OC [GSK327238],55,48,0,0,54,11,19,10,93.6,88
Clc1ccc(-c2nn3ncccc3c2-c2ccnc(Nc3ccc4c(c3)OCCO4)n2)cc1 [GW829116],0,0,0,0,7,0,0,2,0,0
O=C(Nc1cccc(-c2nn3ccccc3c2-c2ccnc(Nc3cccc(C(F)(F)F)c3)n2)c1)c1c(F)cccc1F [GSK292658],0,0,0,0,11,2,5,20,48,20
Nc1ncnc2c1nc(-c1ccccc1)n2-c1ccccc1 [SKF-97293],0,37,48,36,50,2,22,0,15,68
